Tau FP inhib: tau fibrillization inhibition (FP); Potency, µM (titrated, usually from 57.7 µM), inactives show top-dose activity, negative = inhibition, actives largely listed as inhibitors; 280,000 tested, 0.39% active; K18 P301L tau heparin fibrillization, Alexa594 FP, 6 h; P10636; note: potency is the fitted concentration of half-maximal effect; nearly all actives have a fitted effect of over 55% in size
Target sequence (P10636 561-689 P618L limits assumed): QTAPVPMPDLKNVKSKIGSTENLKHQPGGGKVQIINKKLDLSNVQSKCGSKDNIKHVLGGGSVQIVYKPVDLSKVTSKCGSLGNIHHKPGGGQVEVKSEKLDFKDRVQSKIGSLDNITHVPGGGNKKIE
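Read-out: fluorescence polarization of Alexa 594-labeled tau (0.24 uM), 555 nm excitation, 632 nm emission. Mixtures held 15 uM unlabeled K18 P301L, compound and 20 uM heparin, pH 7 acetate buffer, incubated 6 hr at 37 C.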
Tau fibril ThT: inhibitors of human tau fibril formation, thioflavin T binding; P10636; recombinant tau K18 P301L, heparin-induced fibrillization, ThT fluorescence; Potency, µM (series often up to 57.4 µM), without a hit: at the top dose activity, negative = inhibition, actives largely listed as inhibitors; 270,000 tested, 2.1% active; note: potency is the fitted concentration of half-maximal effect; nearly all actives have a fitted effect of over 55% in size
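ThT emission at 510 nm, taken 1 hr after adding 30 uM dye, quantifies aggregates formed when 20 uM heparin acts on human tau K18 P301L for 6 hr at 37 C.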
Tau fluor cs: counter-screen for tau fibril formation inhibitors | Potency, µM (doses to about 57.7 µM), inactives show at the top dose activity change, negative = decrease | 280,000 tested, 0.93% active | AID 1463 | tau K18 P301L (four-repeat tau fragment) Alexa594 fluorescence, heparin fibrillization; note: potency is the fitted concentration of half-maximal effect; nearly all actives have a fitted effect of over 55% in size
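Human K18 P301L tau (15 uM unlabeled plus 0.24 uM Alexa 594-labeled, final) in 100 mM sodium acetate pH 7 was mixed with compound and 20 uM heparin and incubated 6 hr at 37 C.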
Sfp PPTase inh: blocks B. subtilis Sfp PPTase activity. Biochemical Sfp PPTase activity, qHTS. AID 1490. 310,000 tested, 3.5% active. Q9F4F7. Potency, µM, for inactives: largest response in the series, negative = inhibition, most hits filed as inhibitors;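 note: the enzyme is Sfp with the accession as filed and its product quenches rhodamine fluorescence; potency is the fitted concentration of half-maximal effect; 0% = enzyme reaction without inhibitor and -100% = no enzyme wells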
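After 15 min at room temperature with compound, 15 nM Sfp received 5 uM rhodamine-CoA plus 12.5 uM BHQ-2-ybbR (50 mM Hepes pH 7.6, 10 mM MgCl2). Rate came from the fluorescence difference over 30 min, ex 525/em 598 nm.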
KDM4E inh: blocks human JMJD2E demethylase activity; B2RXH2; JMJD2E catalytic domain, FDH-coupled NADH fluorescence (FDH is formaldehyde dehydrogenase); Potency, µM (top dose mostly 57.1 µM), without a hit: at the highest dose activity change, negative = inhibition, hits mostly inhibitors; 230,000 tested, 1.6% active; AID 2147; active = well fitted inhibition curve with a large enough effect, not every such curve was filed as active; inconclusive = small, poorly fitted or top-dose-only effect, or another doubt; inactive = no such curve, though single readings can be large or run the other way;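 note: potency is the fitted concentration of half-maximal effect; 0% = wells with enzyme and -100% = buffer wells without enzyme; nearly all actives have a fitted effect of over 50% in size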
Target sequence (B2RXH2 1-337 limits assumed): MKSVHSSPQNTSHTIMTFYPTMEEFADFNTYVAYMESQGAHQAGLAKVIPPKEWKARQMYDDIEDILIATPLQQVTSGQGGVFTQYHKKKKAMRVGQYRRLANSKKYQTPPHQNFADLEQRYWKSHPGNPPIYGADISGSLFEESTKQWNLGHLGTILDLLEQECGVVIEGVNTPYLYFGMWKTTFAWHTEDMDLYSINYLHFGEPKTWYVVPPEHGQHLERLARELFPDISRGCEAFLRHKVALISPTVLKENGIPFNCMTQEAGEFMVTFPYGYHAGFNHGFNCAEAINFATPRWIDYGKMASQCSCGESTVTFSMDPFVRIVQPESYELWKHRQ
FBPA coupling cs: counter-screen for Giardia aldolase inhibitors: coupling enzyme system | coupling enzyme system counterscreen, AmpLite Red fluorescence | activity change, negative = inhibition, % at 58.2 µM, hits read low | 290,000 tested, 0.67% active; in the data active = activity change below about -30%
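Counterscreen lacking aldolase: glyceraldehyde-3-phosphate coupling-enzyme reagent preincubated 10 min at RT with compound (at 57.5 uM final), then substrate/coupling system with AmpLite Red added; fluorescence read at 525/598 nm after 20 min RT.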
Starred values were filed as active, the others as inactive; ! = a repeat was not active; [ ] = another dose, or the depositor's remark. In the library only some 5.3% were active in any assay of this set; here they are far more common. Unless noted, calls come from the whole dose curve; as a rule, active = well fitted curve in the direction sought with a large enough effect; inconclusive = small, poorly fitted or top-dose-only effect, or another doubt; inactive = no such curve, though single readings can be large; an effect the other way counts as inactive or inconclusive. Unless noted, % is set by controls: 0 for no effect and ±100 for the full control effect.

`COc1cccc(Cn2c(=O)c(-c3cccc(F)c3)nc3cncnc32)c1` gave Sfp PPTase inh inconclusive and FBPA coupling cs 0.
COC(=O)N/N=C/c1cc([N+](=O)[O-])cc(Br)c1O was read as Tau FP inhib -1%, Tau fibril ThT inconclusive, Tau fluor cs -4%, Sfp PPTase inh 20%, KDM4E inh -2% and FBPA coupling cs 2.
Cc1nnc(N/N=C/c2cc(C)n(-c3ccc(F)cc3)c2C)n1N was read as Tau FP inhib inconclusive, Tau fibril ThT inconclusive, Tau fluor cs -24%, Sfp PPTase inh 45µM*, KDM4E inh inconclusive and FBPA coupling cs -42*.
COC(=O)c1c(Cl)c2n3ccccc3c(C)c(-c3ccccc3)c-2c1C(=O)OC was read as Tau FP inhib inconclusive, Tau fibril ThT 7.9µM*, Tau fluor cs inconclusive, Sfp PPTase inh -28%, KDM4E inh inconclusive and FBPA coupling cs -19.
`O=[N+]([O-])c1ccc(/C=C/c2ccncc2)cc1` gave Tau FP inhib 0%, Tau fibril ThT inconclusive, Tau fluor cs -19%, Sfp PPTase inh 14%, KDM4E inh 4% and FBPA coupling cs 0.
`O=C(c1ccncc1)N1CCC2(CCCN(c3cccc(-c4ccccc4)c3)C2)CC1` gave Sfp PPTase inh -28% and FBPA coupling cs -1.
Screening Oc1cc2c(cc1O)C1c3ccc(O)c(O)c3OCC1(O)C2 (stereo not given) returned Tau FP inhib 25µM*, Tau fibril ThT 4µM*, Tau fluor cs inconclusive, Sfp PPTase inh 2.5µM*!, KDM4E inh 0.71µM* and FBPA coupling cs -72*!.
For CCOc1ccccc1NC(=O)CSc1ncc2c(n1)-c1ccccc1N(CC)S2(=O)=O the results were Tau FP inhib -7%, Tau fibril ThT 11% and Tau fluor cs -28%.
`COCc1cc(C)nc2sc(C(=O)N3CCCC3)c(N)c12` gave Tau FP inhib 5%, Tau fibril ThT -20%, Tau fluor cs -5%, Sfp PPTase inh inconclusive, KDM4E inh -15% and FBPA coupling cs -1.
CC1=NN(c2ccc(C(=O)O)c(N)c2)C(=O)C1 was read as Tau FP inhib inconclusive, Tau fibril ThT inconclusive, Tau fluor cs -29%, Sfp PPTase inh inconclusive, KDM4E inh inconclusive and FBPA coupling cs -37*.
`O=Cc1ccc(-n2cccn2)cc1` gave Tau FP inhib 6%, Tau fibril ThT -9%, Tau fluor cs 8%, Sfp PPTase inh 3%, KDM4E inh 14µM* and FBPA coupling cs 4.
Screening COc1ccc(NC(=O)c2ccc3c(c2)N(Cc2cccc(Cl)c2)C(=O)c2ccccc2S3=O)cc1Cl (stereo not given) returned Tau FP inhib inconclusive, Tau fibril ThT 4% and Tau fluor cs -22%.
Screening C=CCc1c(C)nc2c(C)cccc2c1SC(=N)N returned Tau FP inhib 2%, Tau fibril ThT inconclusive, Tau fluor cs -12%, Sfp PPTase inh 56µM*, KDM4E inh -9% and FBPA coupling cs -1.
For COc1ccccc1NS(=O)(=O)c1cc(NC(=O)C2CCCC2)ccc1N1CCOCC1 the results were Tau FP inhib -8%, Tau fibril ThT -17%, Tau fluor cs inconclusive, Sfp PPTase inh 20µM*, KDM4E inh -18% and FBPA coupling cs 0.
For Fc1ccc(COc2ccccc2C(=S)N2CCCC2)cc1 the results were Tau FP inhib -4%, Tau fibril ThT inconclusive, Tau fluor cs -11%, Sfp PPTase inh inconclusive, KDM4E inh -6% and FBPA coupling cs 0.
Screening O=c1cc(-c2ccc(O)c(O)c2)oc2ccccc12 returned Tau FP inhib inconclusive, Tau fibril ThT 18µM*, Tau fluor cs inconclusive, Sfp PPTase inh -59%, KDM4E inh 8.9µM* and FBPA coupling cs -20.
For COC(=O)c1ccccc1CSc1nsc(/C=C/N(C)C)c1C#N the results were Sfp PPTase inh 16µM* and FBPA coupling cs -6.
For CCOc1ccc(NC(=O)c2nnn(-c3ccc(F)c(Cl)c3)c2C)cc1 the results were Tau FP inhib 14%, Tau fibril ThT -8% and Tau fluor cs -24%.
Screening COc1ccc(/C=C2\Sc3ccc(C(=O)NCC4CCCO4)cc3N(C)C2=O)cc1 (stereo not given) returned Sfp PPTase inh 50µM* and FBPA coupling cs -1.
For O=C(O)C(Cc1ccccc1)N1C(=O)/C(=C/c2cccc3ccccc23)SC1=S (stereo not given) the results were Tau FP inhib -6%, Tau fibril ThT 20µM*, Tau fluor cs -16%, Sfp PPTase inh -19%, KDM4E inh -2% and FBPA coupling cs 8.
Cc1ccc2cccnc2c1N was read as Tau FP inhib 0%, Tau fibril ThT -14%, Tau fluor cs -7%, Sfp PPTase inh -9%, KDM4E inh 4% and FBPA coupling cs -6.
`CCOc1cc(/C=C/c2cc(C(F)(F)F)[nH]c(=O)n2)ccc1O` gave Tau FP inhib -8%, Tau fibril ThT 14µM*, Tau fluor cs -15%, Sfp PPTase inh -10%, KDM4E inh inconclusive and FBPA coupling cs 0.
`CCOC(=O)c1cc(C(=O)c2ccccc2O)cn2c(=O)c3c(C)c(C)sc3nc12` gave Tau FP inhib -8%, Tau fibril ThT inconclusive, Tau fluor cs -24%, Sfp PPTase inh 45µM*, KDM4E inh -6% and FBPA coupling cs 1.
Cc1cn2c(=O)cc(COC(=O)c3cccc(NC(=O)c4ccc(C(C)(C)C)cc4)c3)nc2s1 was read as Tau FP inhib 8%, Tau fibril ThT 1% and Tau fluor cs -17%.
For CN(Cc1ccccc1)C(=O)CSc1nc2ccsc2c(=O)n1-c1ccc(F)cc1 the results were Tau FP inhib -7%, Tau fibril ThT -1% and Tau fluor cs -4%.
`O=C1OCC2=C1C(c1cccc(Cl)c1)CC(=O)N2c1ccc(C(F)(F)F)cc1` (stereo not given) gave Tau FP inhib -3%, Tau fibril ThT 6% and Tau fluor cs -6%.
